# Laboratory results as given in PubChem BioAssay (NCATS).
# Inconclusive results are not listed. Values without a mark were called inactive. Calls come from the whole dose curve.
# Experiment: S16 Schwann cell PMP22 intronic element beta-lactamase assay (AID 624044);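 note: 0% = DMSO and -100% = potassium clavulanate positive control; nearly all actives have a fitted effect of over 15% in size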
# Conditions: S16 rat Schwann cells, PMP22 element beta-lactamase FRET, 24 h; series mostly up to 38.3 µM; ratio activity, negative = inhibition: at the top concentration
# Procedure, shortened: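 Beta-lactamase reporter under a PMP22 intronic regulatory element in stable S16 rat Schwann cells; 24 h compound exposure. 460 nm blue signal normalized between DMSO (0%) and potassium clavulanate, with 535 nm FRET tracking viability; curves classed by r2 and response.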
row,Structure (SMILES),"ratio activity, negative = inhibition"
1,c1csc(C2(N3CCCCC3)CCCCC2)c1,0.224%
2,CCC1(c2ccccc2)C(=O)NC(=O)N(C(=O)c2ccccc2)C1=O (stereo not given),1.32%
3,CN1CCCC(=C(c2cccs2)c2cccs2)C1,-4.04%
4,CCNC(C)Cc1cccc(C(F)(F)F)c1 (stereo not given),-3.91%
5,CC(N)Cc1ccc(O)cc1 (stereo not given),2.65%
6,CC(=O)O[C@H]1CC[C@H]2[C@@H]3CCC4=CC(=O)CCC4=C3C=C[C@]12C,3.36%
7,CC(C)(O)C1C2OC(=O)C1C1(O)CC3OC34C(=O)OC2C14C (stereo not given),-1.01%
8,CN1[C@@H]2CC[C@H]1CC(OC1c3ccccc3CCc3ccccc31)C2 (stereo not given in full),1.85% [at 17.1 µM]
9,C[C@@H](Cc1ccccc1)NCCC(c1ccccc1)c1ccccc1,-3.73% [at 17.1 µM]
10,C[N+]1(C)CCCCC1COC(=O)C(O)(c1ccccc1)c1ccccc1 (stereo not given),2.92%
11,CN1c2ccccc2C(NCCCCCCC(=O)O)c2ccc(Cl)cc2S1(=O)=O (stereo not given),1.1%
12,FC(F)OC(F)(F)C(F)Cl (stereo not given),-0.765%
13,CCON=O,3.55%
14,CCC1(C)CC(=O)NC(=O)C1,9.7% [at 17.1 µM]
15,O[C@H]1[C@H]2[C@H](O)CCCN2C[C@H]1O,1.01%
